Assay outcomes: PubChem, National Center for Advancing Translational Sciences (NCATS)
Cycloheximide cs: counter-screen hit for Shiga toxin inhibitors, cycloheximide; 12% of 300,000 active; cell reporter, cycloheximide protein synthesis inhibition counterscreen; max response, %; in the data active means max response mostly above about 13%, no sharp cut-off; inactive means mostly below about 14%; further: read at 38.3 µM for the half of the compounds with a filed dose; 0% is about no effect
Tb PYK inh: blocks Trypanosoma brucei pyruvate kinase | 0.12% of 410,000 active | AID 624173 | Potency, µM (series often up to 76.8 µM), without a hit: top-dose activity, negative = inhibition, actives largely listed as inhibitors | TbPYK enzyme, Kinase-Glo Plus ATP luminescence, 45 min; further: potency means the concentration at half of the fitted maximal effect; on the % scale 0 is the no-effect control and ±100 the full control effect; nearly all actives have a fitted effect of over 50% in size
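Glycolytic pyruvate kinase of T. brucei was incubated with substrate, test compound and 130 uM ADP for 45 minutes at room temperature. Luminescent Kinase-Glo Plus signal was measured after 10 minutes.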
Shiga inhibitor: Shiga toxin inhibition | 9.2% of 290,000 active | inhibition, % at 38.7 µM | Vero cells, Shiga toxin protein synthesis inhibition reporter; in the data active means inhibition mostly above about 28%, no sharp cut-off; inactive means mostly below about 43%; further: 0% is about no effect
LmPK inh: blocks Leishmania mexicana pyruvate kinase activity; Potency, µM (series often up to 57.5 µM), for inactives: at the top dose activity change, negative = inhibition, usual class: inhibitors; purified LmPK, Kinase-Glo ATP luminescence, 1 h; AID 1721; 0.37% of 290,000 active; Q27686; further: potency means the concentration at half of the fitted maximal effect; on the % scale 0 is the no-effect control and ±100 the full control effect
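qHTS format; LmPK 0.1 nM; substrates PEP 0.5 mM and ADP 0.1 mM. One-hour room-temperature incubation, then coupled luciferase luminescence; 0.5 nM enzyme wells mark activation.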
Sm TGR block: inhibitors of Schistosoma mansoni thioredoxin glutathione reductase | purified TGR, DTNB reduction, TNB absorbance 405 nm | Potency, µM (doses to about 114 µM), for inactives: top-dose activity change, negative = inhibition, actives largely listed as inhibitors | Q962Y6 | 3% of 360,000 active; further: potency means the concentration at half of the fitted maximal effect; on the % scale 0 is the no-effect control and ±100 the full control effect; nearly all actives have a fitted effect of over 60% in size
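Kinetic colorimetric format: TGR-catalysed, NADPH-driven DTNB reduction monitored via TNB absorbance. Enzyme dispensed at 20 nM; compound exposure 15 min at room temperature before reaction start.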
FBPA Giardia inh: inhibitors of Giardia lamblia fructose-1,6-bisphosphate aldolase. A8B2U2. purified Giardia FBPA. Potency, µM (titrated, usually from 59.6 µM), for the others: top-dose activity, negative = inhibition, most hits filed as inhibitors. 0.71% of 290,000 active. AID 2451; further: potency means the concentration at half of the fitted maximal effect; on the % scale 0 is the no-effect control and ±100 the full control effect; nearly all actives have a fitted effect of over 55% in size
Target sequence (A8B2U2 whole entry, looked up): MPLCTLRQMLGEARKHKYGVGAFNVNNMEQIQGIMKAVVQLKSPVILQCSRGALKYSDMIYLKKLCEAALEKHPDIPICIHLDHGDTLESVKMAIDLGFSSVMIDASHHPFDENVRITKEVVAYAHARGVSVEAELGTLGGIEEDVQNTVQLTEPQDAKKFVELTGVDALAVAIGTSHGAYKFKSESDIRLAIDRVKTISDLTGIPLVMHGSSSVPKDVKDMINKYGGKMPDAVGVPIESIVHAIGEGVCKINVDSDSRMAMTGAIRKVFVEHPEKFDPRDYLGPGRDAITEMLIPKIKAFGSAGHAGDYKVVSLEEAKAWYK
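40 nM FBPA preincubated 10 min at RT with compound (up to 57.5 uM final), then substrate plus GAPDH/TPI/NAD/arsenate coupling and diaphorase/resazurin added. Fluorescence read after 20 min at RT, 525/598 nm.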
* marks the source's active call; other numbers are inactive results; i = inactive; ? = inconclusive; · = no result shown; [ ] = dose if it differs, or a comment. The full list was thinned out, with hits kept by preference. Unless noted, the call rests on the fitted dose curve; in most records, active means well fitted curve in the direction sought with a large enough effect; inconclusive means small, poorly fitted or top-dose-only effect, or another doubt; inactive means no such curve, though single readings can be large; an effect the other way counts as inactive or inconclusive.

SMILES	Cycloheximide cs	Tb PYK inh	Shiga inhibitor	LmPK inh	Sm TGR block	FBPA Giardia inh
Cc1cccc(NS(=O)(=O)c2ccc(C)c(NS(=O)(=O)c3cccs3)c2)c1	·	-4%	·	·	-13%	·
COc1cccc(NC(=O)c2ccccc2Oc2ccccc2)c1	-2	0%	14	4%	-1%	5%
O=C(/C=C/c1ccco1)Nc1ccc(Cl)c(S(=O)(=O)N2CCOCC2)c1	20*	-2%	74*	3%	8.9µM*	-4%
COc1ccc(S(=O)(=O)N2CCN(C(=O)CNC(=O)c3ccc4c(c3)OCO4)CC2)cc1	·	-7%	·	·	2%	·
CCOc1ccc(CNc2ccc3c(c2)ncn3C(C)(C)C)cc1	24*	-7%	40*	-8%	3%	3%
COCCCNC(=O)CSc1nc2cc3c(cc2c(=O)n1CCCC(=O)NCc1ccc2c(c1)OCO2)OCO3	·	0%	·	·	3%	·
NC1=C(c2ccccc2)C(=O)NC1=O	1	8%	20	-13%	-14%	14%
O=C(NCC1COc2ccccc2O1)c1ccc(-n2cncn2)c([N+](=O)[O-])c1 (stereo not drawn)	·	-1%	·	·	-4%	·
C/C(N)=C(/C#N)C(=O)CSc1nn(-c2ccc(Cl)cc2)c(=S)s1	47*	-1%	72*	2%	-14%	0%
O=C(Cn1cc(C(F)(F)F)ccc1=O)NCc1ccc(F)cc1	29*	5%	36*	-1%	0%	4%
COc1ccc(-c2nc(C#N)c(NCCc3ccccc3)o2)cc1	34*	6%	64*	1%	-12%	-9%
S=C(Nc1ccccc1)Nc1ccccc1-n1cccc1	22*	-12%	28	0%	-30%	-7%
Cc1cc[n+](-c2[nH]c(=O)sc2/C=N/N=C(\[O-])c2ccncc2)cc1C	-2	3%	-5	4%	-9%	-21%
COC1=CC(=O)OC(/C=C/c2ccccc2)C1 (stereo not drawn)	23*	-5%	47*	-3%	-7%	1%
Cc1noc(C)c1C(=O)N1CCC2(CC1)CCN(c1cccc(-c3ccccc3)c1)CC2	·	-6%	·	·	·	-1%
O=C1N(Cc2cccc(C(F)(F)F)c2)c2ccccc2S(=O)(=O)N1c1cccc(Cl)c1	·	-4%	·	·	6%	·
Cc1cccc(CC(=O)NC2CCCCCC2)c1	14*	-3%	76	0%	1%	5%
CCN1CCN(CCCOc2ccc(-c3ccccc3)cc2)CC1	37*	-5%	70*	2%	1%	6%
CC(C)(C)c1cc(NC(=O)COC(=O)c2ccc3c(=O)n4c(nc3c2)CCC4)n(-c2ccccc2)n1	16*	2%	29	-3%	1%	-6%
N#Cc1ccc(CN2CCCC3(CCN(C(=O)c4ccncc4)CC3)C2)cc1	·	-7%	·	·	·	2%
COC(=O)c1cc(Nc2cc(C)c3c(O)cccc3n2)cc(C(=O)OC)c1	16*	-5%	57	-5%	1%	-12%
CCCC[C@H]1CCCO[C@@](C(=O)NCc2ccccn2)(C(F)(F)F)C1	26	·	18	·	·	-3%
COc1ccc(CNC(=O)CSc2nc3ccc(OC)cc3[nH]2)cc1	1	-4%	-2	4%	10%	-3%
CN(C)C=NC(=O)c1cc(C(=O)c2ccc(Cl)cc2)c[nH]1	7	-9%	-15	-3%	10%	-1%
CCOC(=O)C1CCCN(C2CC(=O)N(c3ccc(C)c(C)c3)C2=O)C1 (stereo not drawn)	0	-7%	-5	3%	45µM*	0%
SMILES	Cycloheximide cs	Tb PYK inh	Shiga inhibitor	LmPK inh	Sm TGR block	FBPA Giardia inh
Cc1ccc(C(=O)N(CCN2CCCCC2)CC2CCCN(C3CCCC3)C2)s1 (stereo not drawn)	33*	7%	72*	0%	-28%	1%
CCC(C)NC(=O)Cn1ncc2c([nH]c3ccc(C)cc32)c1=O (stereo not drawn)	·	-4%	·	·	7%	·
Cc1nc(Nc2ncc(C(=O)Nc3c(C)cccc3Cl)s2)cc(N2CCN(CCO)CC2)n1	·	-6%	·	·	·	·
CCN1CCN(c2ccc(S(=O)(=O)N3CCCCC3)cc2NC(=O)c2ccc([N+](=O)[O-])o2)CC1	·	3%	·	·	-29%	·
CC(=O)N1N=C(c2ccc(C)cc2)CC1c1ccc2c(c1)OCO2 (stereo not drawn)	45*	-1%	52*	3%	2%	-4%
CCNC(=O)COC(=O)c1cc(-c2ccc(OC)cc2)nc2ccccc12	1	-4%	-18	?	-2%	-1%
CC1(C(=O)NS(=O)(=O)c2cccs2)CCN1C(=O)CC1CCCC1 (stereo not drawn)	·	-1%	·	·	·	·
CCOc1cc(/C=C2\N=C(C)OC2=O)cc(Br)c1OCC(=O)OC	0	-8%	-9	-1%	25µM*	5%
c1ccc2c(-c3nnc(SCc4cn5ccccc5n4)o3)c[nH]c2c1	7	-1%	15	0%	-19%	-12%
CCc1ccc(NC2CC(=O)N(c3ccc(OC)cc3OC)C2=O)cc1 (stereo not drawn)	-2	9%	-7	0%	35µM*	-8%
COc1ccc(C)cc1NC(=O)CN1c2ccccc2S(=O)(=O)c2ccccc21	·	2%	·	·	-7%	·
COc1ccccc1NC(=O)CC(=O)c1ccccc1	44	-5%	55*	1%	-2%	-1%
CCC(C)(C)C1CCc2[nH]nc(C(=O)NN)c2C1 (stereo not drawn)	38*	-20%	53*	0%	15%	13%
COc1ccc(CN2CCc3c(c(=O)n4ncc(C(=O)N5CCN(c6ccccc6OC)CC5)c4n3C)C2)cc1	·	-11%	·	·	0%	·
Cc1cc(F)ccc1NC(=O)C1CCN(C(=O)c2cnn(-c3ccccc3)c2-n2cccc2)CC1	·	4%	·	·	8%	·
O=C(C#Cc1ccccc1)c1ccc([N+](=O)[O-])cc1	-3	2%	-8	6%	0.32µM*	0%
CCOc1ccc(NS(=O)(=O)c2cc(C(=O)N3CCCC3)ccc2Cl)cc1	·	1%	·	·	-8%	·
COc1ccc(CS(=O)(=O)CC(C)(O)c2ccccc2)cc1 (stereo not drawn)	-6	-3%	-10	9%	-16%	-6%
COc1ccc(-c2cc3nc(CCl)[nH]c(=O)c3s2)cc1	-4	-15%	-4	-19%	-17%	-9%
O=C(NNC(=S)Nc1ccccc1)C1CC1	9	-11%	32	0%	8%	·
Cc1cccc(S(=O)(=O)N2CN(Cc3ccco3)c3nc4ccccc4nc32)c1	-3	-6%	-3	5%	18µM*	0%
O=C(Nc1cccc(O)c1)c1noc2c1CCCCC2	22	4%	-8	11µM*	0%	-3%
